Reference: PubChem BioAssay (NCI)
This is part of a sample that, as a whole, favours compounds with a hit. Of some 79,000 tested, about 15% had one in any assay. Activity calls are given as the source filed them. Cut-off read from the data, not from the text of the source: active = growth inhibition above about 70%; inactive = the rest.

What was measured:
[1] = NCI Yeast Anticancer Drug Screen. Data for the rad50 strain (AID 155);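 note: 0% = growth of vehicle-only cultures of the same strain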; details: S. cerevisiae rad50 strain growth inhibition; at 50.0 µM; stronger effect = higher value
Procedure, shortened: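 A DNA repair-deficient yeast mutant serves as the test organism; compound-induced growth inhibition is calculated against vehicle-treated cells.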

[2] = NCI Yeast Anticancer Drug Screen. Data for the mec2-1 strain (AID 157); details: S. cerevisiae mec2-1 strain, at 50.0 µM, stronger effect = higher value
Procedure, shortened: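 Compounds were applied to mec2-1 yeast cells. Their growth was then compared with that of vehicle-treated cultures to give growth inhibition.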

[3] = NCI Yeast Anticancer Drug Screen. Data for the sgs1 mgt1 strain (AID 161);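 note: 0% = growth of cultures given vehicle only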; details: S. cerevisiae sgs1 mgt1 strain, at 50.0 µM, stronger effect = higher value
Procedure, shortened: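 Growth of a repair-deficient yeast mutant was monitored after compound treatment and expressed as inhibition relative to vehicle-treated cultures.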

[4] = NCI Yeast Anticancer Drug Screen. Data for the cln2 rad14 strain (AID 165);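 note: 0% = growth equal to vehicle treated cultures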; details: S. cerevisiae cln2 rad14 strain, at 50.0 µM, stronger effect = higher value
Procedure, shortened: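 Strain: cln2 rad14 yeast, altered in cell cycle control and DNA damage repair. Read-out: growth inhibition vs vehicle.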

[5] = NCI Yeast Anticancer Drug Screen. Data for the bub3 strain (AID 167); details: S. cerevisiae bub3 mutant strain, at 50.0 µM, stronger effect = higher value
Procedure, shortened: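 Inhibition values come from growth of compound-treated mutant yeast normalised to vehicle-treated controls.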

[6] = NCI Yeast Anticancer Drug Screen. Data for the mlh1 rad18 strain (AID 175); details: S. cerevisiae mlh1 rad18 strain growth inhibition; at 50.0 µM; stronger effect = higher value
Procedure, shortened: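 A repair-deficient yeast strain is exposed to test compound, and growth is scored relative to vehicle-treated controls.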

Measured: growth inhibition

O=[N+]([O-])c1cccc(/C=C/C=C/c2ccc(Cl)c(Cl)c2)c1
inactive: [1] 7.65% | [2] 9.3% | [3] 30.3% | [4] 3.65% | [5] 28.2% | [6] 4.1%

COc1ccc(-c2c(C(C)=O)c(-c3ccccc3)n(C3OC(COC(C)=O)C(OC(C)=O)C(OC(C)=O)C3OC(C)=O)c(=S)c2C#N)cc1 (stereo unspecified)
inactive: [1] -17.7% | [2] -25.9% | [3] -26.1% | [4] 7.85% | [5] 0.75% | [6] -36.2%

Cc1c(C(=O)Nc2ccccc2)nnn1-c1ccnc2cc(C(F)(F)F)ccc12
inactive: [1] -13.8% | [2] -6.75% | [3] -8.85% | [4] -4.05% | [5] -5.6% | [6] 2%

O=C1C=C2CCCCCCCCC(C1)C2 (stereo unspecified)
inactive: [1] -1.85% | [2] -9.85% | [3] -5.45% | [4] -18.8% | [5] 12.4% | [6] 0.1%

O=C(O)C1CCC(C(=O)O)S1 (stereo unspecified)
inactive: [1] 1.85% | [2] -10.4% | [3] -0.85% | [4] -13.1% | [5] 9.9% | [6] 16.1%

COC(=O)[C@H](Cc1c[nH]c2ccccc12)NP(=O)(OCCC#N)OCC1OC(n2cc(C)c(=O)[nH]c2=O)CC1N=[N+]=[N-] (stereo partly specified)
inactive: [1] -13.6% | [2] -33.1% | [3] -23.4% | [4] -13.3% | [5] -30.8% | [6] -65%

CCCCNCC1C(O)CCC2CN3CCc4c([nH]c5ccccc45)C3CC21 (stereo unspecified)
inactive: [1] 15.9% | [2] 5.85% | [3] 11.3% | [4] 9.9% | [5] 6.05% | [6] 16.9%

CN(C)c1ccc(-c2ccncc2)cc1
inactive: [1] 21.6% | [2] 15.2% | [3] 18.9% | [4] -11.8% | [5] 17.4% | [6] 17.2%

C=C1C(C2(C)C=CC(=O)OC3(C)COC(=O)CC32)C(OC=O)C(OC(=O)C(O)C(C)CC)C2(C)C(c3ccoc3)CC(OC(C)=O)C12O (stereo unspecified)
inactive: [1] 7.9% | [2] -5.2% | [3] -4.65% | [4] -0.45% | [5] 16.3% | [6] -21.4%

CC(C)CC(=O)Cc1ccccc1
inactive: [1] 18.8% | [2] 14.7% | [3] 19.2% | [4] -52.7% | [5] -2.2% | [6] -0.2%

c1ccc(SCCP(CCP(c2ccccc2)c2ccccc2)c2ccccc2)cc1 (stereo unspecified)
inactive: [1] 34.9% | [2] 2.6% | [3] 14.3% | [4] 22.4% | [5] 37.8% | [6] 57.1%

OCCCCCCCCCCCBr
inactive: [1] 28.4% | [2] 4.05% | [3] -3.1% | [4] -27.1% | [5] 9.4% | [6] 17.1%

CCOC(Nc1ccc(Cl)cc1Cl)C(=O)c1ccccc1 (stereo unspecified)
inactive: [1] 8.65% | [2] 6.05% | [3] -2.8% | [4] 1.85% | [5] 11.8% | [6] 1.8%

COC(=O)[CH2][Ge]([c]1ccccc1)[c]1ccccc1.COC(=O)[CH2][Ge]([c]1ccccc1)[c]1ccccc1
inactive: [1] 15.8% | [2] 9.15% | [3] 37.3% | [4] -5% | [5] -12.2% | [6] -8.3%

O=C(O)C1CSC2(CCCC2)N1 (stereo unspecified)
inactive: [1] 16.6% | [2] 4.15% | [3] 12.1% | [4] 4.35% | [5] 5.7% | [6] -1.6%

Cc1ccccc1S(=O)(=O)NC1c2ccccc2Oc2ccccc21
inactive: [1] -9.85% | [2] -3.7% | [3] -5.3% | [4] -12.1% | [5] 2.5% | [6] -7.9%

CCOC(=O)NCC(C)(C)N(C(=O)OCC)c1ccccc1
inactive: [1] -24.1% | [2] -42.1% | [3] -15.7% | [4] -9.95% | [5] -37.8% | [6] -7.7%

CC(=O)c1ccc(C)c([N+](=O)[O-])c1
inactive: [1] -13.2% | [2] -5.65% | [3] -11.6% | [4] -48.1% | [5] -7.15% | [6] -0.6%

OC(c1ccccc1)C(Cc1ccccc1)N1CCCCC1 (stereo unspecified)
inactive: [1] 2.4% | [2] 1.3% | [3] 23.2% | [4] -4.45% | [5] 7.7% | [6] 5.35%

CCN=C1Nc2ccccc2-n2c(nn3nc4ccccc4c23)N1CC
inactive: [1] -13.1% | [2] -26.4% | [3] -42% | [4] -24.3% | [5] -41% | [6] -51.7%

Cc1ccc(NC(=O)CCC(=O)O)cc1Cl
inactive: [1] -19.9% | [2] -15.9% | [3] -4.25% | [4] -27.2% | [5] -10.9% | [6] -16.2%

COc1ccc2c(c1)OC[C@@H]1c3cc(NC(=O)c4ccccc4)c(OC)cc3N(S(=O)(=O)c3ccccc3)[C@H]21
inactive: [1] -22.8% | [2] -6.4% | [3] -18.1% | [4] -3.3% | [5] 2.25% | [6] -2.25%

COc1cccc(CN2CCCN(Cc3cccc(OC)c3O)C2c2ccccc2)c1O
inactive: [1] 22.1% | [2] 3.2% | [3] 1.8% | [4] -6.45% | [5] 0.9% | [6] 12.4%

N#CC1(c2ccccc2)C(c2ccccc2)=C1c1ccccc1
inactive: [1] 1.75% | [2] 5.15% | [3] 2.25% | [4] -4.55% | [5] 8.7% | [6] -8.95%

c1ccc(Nc2cc(Nc3ccccc3)ncn2)cc1
inactive: [1] 4.4% | [2] -20.5% | [3] 3.8% | [4] -6.5% | [5] -2.2% | [6] 2.35%

Oc1ccccc1C=Nc1cccnc1
inactive: [1] 6.75% | [2] -19.5% | [3] -2.45% | [4] -7.2% | [5] -0.6% | [6] 8.7%

CSCSCC(CO)NC(=O)/C(C)=C\c1c(C)[nH]c(=O)[nH]c1=O (stereo unspecified)
inactive: [1] -3.35% | [2] -2% | [3] -2.35% | [4] -7% | [5] 8.4% | [6] -13.1%

N#CC1(C#N)C(CCl)C1(C#N)C#N
inactive: [1] 2.85% | [2] -6.95% | [3] -1.15% | [4] -15.2% | [5] -4% | [6] -8.6%

CC(=O)Nc1cccc(/C=C/C=C/c2cccc([N+](=O)[O-])c2)c1
active: [1] 89.3% | [2] 91.2% | [3] 93.5% | [4] 81.1% | [5] 91.3% | [6] 91.2%

COc1cccc2c1[C@]1(O)C(O)CCCC21 (stereo partly specified)
inactive: [1] -43.6% | [2] -6.6% | [3] -60.6% | [4] 5.95% | [5] -31.9% | [6] -35.7%

CN1CCC(CO)CC1
inactive: [1] -12.8% | [2] -2.7% | [3] -2.65% | [4] 9.05% | [5] 11.8% | [6] -8.4%

COc1cc(CN(c2ccccc2C(=O)O)S(=O)(=O)c2ccc(C)cc2)ccc1[N+](=O)[O-]
inactive: [1] 43.9% | [2] 2.65% | [3] 38.2% | [4] -19.6% | [5] -4.5% | [6] 35.6%

Nc1cc(N)n(C2=NCCN2)n1
inactive: [1] -1.5% | [2] -27.5% | [3] 8% | [4] 11.1% | [5] 0% | [6] -13.3%

Nc1cc(F)cc(C(F)(F)F)c1F
inactive: [1] 13.5% | [2] -32.3% | [3] -4.3% | [4] -12.2% | [5] -5.35% | [6] 18.6%

CCSCC1(c2ccc(OC)cc2)NC(=O)NC1=O (stereo unspecified)
inactive: [1] -20.5% | [2] 2.65% | [3] 7.6% | [4] -10.1% | [5] -10.7% | [6] 1.05%

COc1cc(C2C(C(=O)O)=C(CO)Oc3cc4c(cc32)OCO4)cc(OC)c1OC (stereo unspecified)
inactive: [1] -5.4% | [2] 7.35% | [3] -4.95% | [4] 1.1% | [5] -4.6% | [6] 4.25%

O=C(O)c1cc(Cl)cc([N+](=O)[O-])c1
inactive: [1] 41.1% | [2] -3% | [3] 52.5% | [4] 19.3% | [5] 23% | [6] 52.9%

N#C/C(=C\c1ccc2[nH]ccc2c1)C(=O)NCCCCNC(=O)/C(C#N)=C/c1ccc2[nH]ccc2c1
inactive: [1] 5.35% | [2] 23.2% | [3] 10.4% | [4] -21.4% | [5] 9.65% | [6] 5.7%

O=C1CCCC2(c3ccc([N+](=O)[O-])cc3)C1C1C(=O)CCCC12c1ccc([N+](=O)[O-])cc1 (stereo unspecified)
inactive: [1] 44% | [2] -0.6% | [3] 14.2% | [4] 12.6% | [5] 5.4% | [6] 5.5%

CC(C)(N)CNc1ccccc1
inactive: [1] -0.55% | [2] -4.95% | [3] -9.85% | [4] -11.1% | [5] 15.7% | [6] -4.4%

CCC(C)(O)Cc1ccccc1Cl (stereo unspecified)
inactive: [1] 30.1% | [2] 24.1% | [3] 21.9% | [4] 17.1% | [5] 7.2% | [6] 11.8%
